SMILES strings stand for the structures. About 780 (0.22%) of roughly 360,000 compounds were called active. Another 4% or so got no clear call; they are omitted. No stated cut-off is given here; in the data, active means inhibition above about 35% (passing the limit was not always enough); inconclusive means no clear call, values can overlap the other calls. Many of the other results were omitted from the sample, so actives are more common in it than they were.

The assay concerns Botulinum neurotoxin type F light chain protease (Clostridium botulinum). Description: BoNT/F light chain protease inhibitors, primary screen, biochemical, flow cytometry, MLPCN library (AID 588497). Further: plate controls were buffer without enzyme for full effect and enzyme alone for no effect. As to conditions: Multiplex microsphere protease cleavage assay, at 10 µM, active compounds read high. Background: In flow cytometry, cells or beads pass a laser one at a time.
For orientation: inhibition means the drop in the measured response relative to a control, in per cent. On to `CCCCCn1nnnc1-c1nc2cc3ccccc3cc2[nH]c1=O`, for which the inhibition was 4.1% (inactive). Then `CN(Cc1ccccc1F)c1cc2c(c3c1ccn3C)C1CCC2O1` (stereo not drawn), with 3.2% (inactive); and `Oc1cccc2cc(-c3ccncc3)cnc12`, with -5.1% (inactive); and `CCOC(=O)c1ccc(-c2ccc3ncnc(N(C)Cc4sccc4C)c3c2)o1`, with 6.1% (inactive). For `CC(C)Cc1nnc(NC(=O)CCC(=O)Nc2ccc3cn[nH]c3c2)s1` the value was 43.7% (active); for `C=CCC[C@@H](CCCCC)OC(=O)/C=C/[C@@H](O)[C@H](O)C[C@H](O)CC=C`, 4.2% (inactive). Then `C=C1C(=O)[C@]23C[C@H]1CCC2[C@@]1(C)C(C[C@@H]3O)[C@](C)(C(=O)O)CC[C@@H]1O` (stereo partly drawn), with 6.7% (inactive); and `OC[C@@H]1CN(Cc2ccc(-c3ccccc3)cc2)C[C@H](n2cnc3c(NC4CCCC4)ncnc32)O1`, with -4.6% (inactive); and `CCOc1ccc2[nH]c(=S)sc2c1`, with 4.7% (inactive). As to `NC(c1csc(NC(=O)Nc2ccccc2Oc2ccccc2)n1)c1ccccc1Cl` (stereo not drawn), the inhibition was -12.1% (inactive). For `C/C(=N\NC(=O)c1ccccc1F)c1ccccn1` the value was -0.7% (inactive); for `NCCCNC(=S)NCCCN(Cc1ccc(Cl)cc1)c1ccc(Br)cn1`, -47.9% (inactive). For `CC(O)c1nc2c(c(=O)n(C)c(=O)n2C)n1C` (stereo not drawn) the value was 7.6% (inactive). For `CCCCn1nnnc1C(c1cccc(OC)c1OC)N1CCN(C/C=C/c2ccccc2)CC1` (stereo not drawn) the value was -4.8% (inactive); for `CCc1nc2ccccc2n(CCOCCOCCn2c(=O)c(CC)nc3ccccc32)c1=O`, -0.5% (inactive); for `CC(=O)c1cccc(NC(=O)N2CCCC2C(=O)NCCc2ccccc2)c1` (stereo not drawn), 35.3% (active).

As to `Cc1cccc(C)c1Cn1c(C)c(C(=O)NCc2cccc(Cl)c2)sc1=O`, the inhibition was -3.1% (inactive). Then `Cc1ccc(C(NC(=O)C2CCN(CCOc3ccc(Cl)cc3Cl)CC2)c2ccccn2)cc1` (stereo not drawn), with 4.2% (inactive). With `CN(Cc1cn(Cc2ccc(C(F)(F)F)cc2)nn1)C1CN(Cc2cn(Cc3ccc(C(F)(F)F)cc3)nn2)S(=O)(=O)C1` (stereo not drawn), the inhibition is -10.7% (inactive). For `CCCCc1c(-c2ccc(Cl)cc2)ncn1CCc1ccccc1OC` the value was 0.1% (inactive). Then `CC1CCc2c(sc3nc4n(c(=O)c23)CCS4)C1` (stereo not drawn), with 43.2% (active); and `Cc1ccc2nc(-c3ccccc3)c(CC3CCCCC3)n2c1`, with -7.4% (inactive); and `CCOC(=O)[C@]12CCC=C1N(Cc1ccco1)C(=O)[C@H](CC(=O)NCc1cccc(C(F)(F)F)c1)C2`, with -2.2% (inactive). In the case of `Cc1cccc(C)c1NC(=S)N1CCCCCC1`, the inhibition is 4.7% (inactive). For `COc1ccc(-c2cc(NC(C)=O)c3ncc(-c4cc(OC)c(OC)c(OC)c4)n3c2)cn1` the value was 2.1% (inactive); for `Clc1cccc(Cc2c(-c3cccc(Cl)c3)nc3ccc(Cl)cn23)c1`, -3.7% (inactive); for `Cc1cccc(OCC(=O)Nc2ccc(NC(=O)c3ccco3)c(C)c2)c1`, 17.3% (inactive). On to `CCn1cc(C(=O)NCC2COc3ccccc3O2)c2cc(OC)c(OC)cc2c1=O` (stereo not drawn), for which the inhibition was -4.2% (inactive). Turning to `C=CCn1c(SCc2c(C)noc2C)nc2sc3c(c2c1=O)CCC(C)C3` (stereo not drawn), the inhibition is -1.6% (inactive). As for `O=C(Nc1nnc([C@H]2C[C@H](O)[C@@H](CO)O2)s1)c1cccc(Cl)c1`, the inhibition was 2.2% (inactive). For `O=C1/C(=C/c2ccc(F)cc2)SC(=S)N1NS(=O)(=O)c1ccccc1` the value was 0.7% (inactive); for `COC(=O)CN(c1nc(C)c(Cl)c(OC)n1)S(=O)(=O)c1ccc(C)cc1`, 41.2% (active); for `Cc1ccc2[nH]c(=O)c(CN(CCCN(C)C)C(=O)Nc3cccc(Cl)c3)cc2c1`, 1% (inactive). Regarding `CC12CCC(=O)C=C1CCC1C2C(O)CC2(C)C1CCC2(O)C(O)CO` (stereo not drawn), the inhibition was -2.7% (inactive).

`CC(=O)N1Cc2cc(C(=O)NCc3cccc(F)c3)nc(-c3cccc(C4=CCCCC4)c3)c2[C@H]1CCO`: the inhibition was -0.7% (inactive). As to `COc1ccccc1CNC(=O)C1CCN(S(C)(=O)=O)CC1`, the inhibition is -1.3% (inactive). Then `CCOCCn1c(C(C)C)nc2ccccc21`, with 2.9% (inactive); and `CCCCOCCCNC(=O)C[C@@H]1C[C@@]2(C(=O)OC)CCCCC=C2N(CCC2=CCCCC2)C1=O`, with 7.8% (inactive); and `Cc1ccc(Cc2c(-c3ccco3)nc3ccc(Cl)cn23)cc1`, with -6% (inactive).

Take `CCCc1c(-c2ccccc2F)ncn1Cc1ccccc1OC`: the inhibition was -10.4% (inactive). Then `Cc1cc(Br)cn2c(Cc3cccc(F)c3)c(-c3cccc(Br)c3)nc12`, with 5.5% (inactive); and `CCN1CCN(C2CCCCC2NS(=O)(=O)c2ccc(Cl)cc2)CC1` (stereo not drawn), with -2% (inactive); and `O=C1C(Sc2cccc(F)c2)=C[C@@]2(O)CC[C@@H](O)[C@]1(Sc1cccc(F)c1)[C@H]2O`, with -5.7% (inactive). As to `CC1(C(=O)NCc2ccc(F)c(F)c2)Cc2c(-c3ccc4c(c3)OCO4)ccnc2O1` (stereo not drawn), the inhibition was -7.8% (inactive). Turning to `Cn1c(=O)c2c(nc(NCc3ccccc3)n2CC(N)=O)n(C)c1=O`, the inhibition is -8.9% (inactive). For `Cc1cc(-n2nc(C)cc2C)n2ncc(-c3ccccc3)c2n1` the value was 5.4% (inactive). For `Cc1cc(C(=O)NNC(=O)CCC2CCCCC2)c(C)o1` the value was 0.3% (inactive); for `CCc1nc2ccc(C(=O)Nc3cccc(OC)c3)cn2c1N(CCC(C)C)CCN(C)C`, 3% (inactive). As to `CN1CCN(CC#CCC2(O)c3ccccc3-c3ccccc32)CC1`, the inhibition is -6.9% (inactive). For the compound `COc1ccc(Cl)cc1-c1cc(C(=O)Nc2cc(OC)c(OC)c(OC)c2)[nH]n1`, the inhibition was -0.6% (inactive). As to `CCOCCn1c(-c2ccccc2)nc2ccccc21`, the inhibition is 65.4% (active). For `CC(=NNC(=S)N1CCCCCC1)c1ccccn1`, the inhibition was 55% (active). For `Cc1ccc(CNC(=O)C2CCCN2C(=O)NCc2ccccc2)cc1` (stereo not drawn), the inhibition is 5.7% (inactive). For `Clc1nc(NC2CCCC2)nc(N2CCOCC2)n1` the value was 53.9% (active). As for `CN(C)c1ccc(/C=C2\NC(=S)N(Cc3ccccc3)C2=O)cc1`, the inhibition is 35.7% (active). Then `CC1(Oc2ccccc2-c2ccno2)CCN(Cc2ccc(-c3ccccc3)o2)C1` (stereo not drawn), with -11.5% (inactive). Then `O=C(NCCc1ccc(Cl)cc1)C1CCCN1C(=O)NCc1ccccc1` (stereo not drawn), with -20.3% (inactive).

For `CCCCCc1c(Cc2ccccc2)ncn1CCc1ccccc1OC`, the inhibition was -7% (inactive). Then `Cc1nc2c(OCc3ccc(Cl)cc3)cccn2c1N(C)Cc1cccs1`, with -1.1% (inactive); and `Cc1nc2c(OCC(=O)C(C)(C)C)cccn2c1N(C)Cc1cccs1`, with 4.6% (inactive); and `CC(=O)Nc1cc(-c2cccc(CO)c2)cn2c(-c3cccc(C(F)(F)F)c3)cnc12`, with 0.9% (inactive).

Regarding `COc1ccccc1-n1c(-c2cc(-c3ccco3)[nH]n2)n[nH]c1=S`, the inhibition was 40.9% (active). On to `COc1cc(C(=O)N2CCN(C3CCC(C)CC3)CC2)cc(OC)c1OC` (stereo not drawn), for which the inhibition is -2.2% (inactive).

Values taken from PubChem BioAssay AID588497 (NMMLSC, 2011).
